Sfp inh: blocks B. subtilis Sfp PPTase activity; Q9F4F7; Biochemical Sfp PPTase activity, qHTS; Potency, µM, without a hit: largest response in the series, negative = inhibition, usual class: inhibitors; 310,000 compounds, 3.5% hits; AID 1490;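 also: the enzyme is Sfp with the accession as filed and its product quenches rhodamine fluorescence; potency is read from the fitted curve at half-maximal effect; 0% = enzyme reaction without inhibitor and -100% = no enzyme wells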
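Sfp 15 nM + cpd, 15 min RT; start w/ rhodamine-CoA 5 uM, BHQ-2-YbbR 12.5 uM (final); 50 mM Hepes pH 7.6, 10 mM MgCl2, 0.01% NP-40, 0.01% BSA; read 525/598 nm at 0 and 30 min.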
FBPA coupling cs: coupling enzyme interference in Giardia aldolase counter-screen. coupling enzyme system counterscreen, AmpLite Red fluorescence. activity change, negative = inhibition, % at 58.2 µM, hits read low. 290,000 compounds, 0.67% hits; in the data active = activity change below about -30%
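Counterscreen lacking aldolase: glyceraldehyde-3-phosphate coupling-enzyme reagent preincubated 10 min at RT with compound (at 57.5 uM final), then substrate/coupling system with AmpLite Red added; fluorescence read at 525/598 nm after 20 min RT.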
ELG1 DNA repair: ELG1-dependent DNA repair inhibition. HEK293T ELG1-luciferase reporter, luminescence, 16 h; DNA damage induced by 5-fluorouridine. Potency, µM (top dose mostly 46.1 µM), without a hit: top-dose activity change, negative = inhibition, most hits filed as inhibitors. 330,000 compounds, 2.3% hits; also: potency is read from the fitted curve at half-maximal effect; nearly all actives have a fitted effect of over 55% in size
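5-Fluorouridine DNA damage + compound/DMSO, 2,000 cells/well, 16 h, 37 °C/5% CO2. ONE-Glo, 30 min RT, luminescence. Readout = decrease in reporter signal.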
Giardia killer: kills Giardia lamblia | Giardia lamblia trophozoite viability | activity change, % at 7.66 µM, hits read low | 340,000 compounds, 0.15% hits | AID 540267; in the data active = activity change below about -80%; inconclusive = between about -30% and that limit;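 also: parasites exposed to compound for two days anaerobically before the ATP read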
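Trophozoites 100 cells/well + cpd; 48 hrs, 37 deg C, anaerobic. ATPLite 1-Step added, 15-30 min RT, luminescence read (ATP-based viability).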
Numbers without * were called inactive. A selection: hits, their analogues and other compounds. The true share with any hit is near 5.5%. Unless noted, calls follow the shape of the dose curve; as a rule, active = well fitted curve in the direction sought with a large enough effect; inconclusive = small, poorly fitted or top-dose-only effect, or another doubt; inactive = no such curve, though single readings can be large; an effect the other way counts as inactive or inconclusive. Unless noted, % is scaled to controls: 0 for no effect and ±100 for the full control effect.

`COc1ccc(CCNC2CC(=O)N(CCc3ccccc3)C2=O)cc1` (stereo not given) gave Sfp inh -11%, FBPA coupling cs 5, ELG1 DNA repair -1% and Giardia killer 9.
Screening Cc1cc(NC(=O)CS(=O)(=O)c2cn(Cc3cccc(F)c3)c3ccccc23)no1 returned Sfp inh -10%, FBPA coupling cs -6, ELG1 DNA repair 21µM* and Giardia killer 3.
O=[N+]([O-])c1ccc(Sc2cccc[n+]2[O-])c2nonc12 was read as Sfp inh 1.3µM*, FBPA coupling cs -80*, ELG1 DNA repair inconclusive and Giardia killer -2.
Screening O=C(c1cc(COc2ccc3ncccc3c2)on1)N1CCCCCC1 returned Sfp inh 13%, FBPA coupling cs 8, ELG1 DNA repair inconclusive and Giardia killer 4.
For CCN(C(=O)COC(=O)CCc1ccc(OC)cc1)c1c(N)n(Cc2ccccc2)c(=O)[nH]c1=O the results were ELG1 DNA repair -10% and Giardia killer 23.
Screening O=C1CC(NS(=O)(=O)c2cc(F)ccc2F)CN1c1ccc2c(c1)OCCO2 (stereo not given) returned ELG1 DNA repair 11% and Giardia killer 6.
For CC1CC=CC2C1C(=O)N(Cc1ccccc1)C2c1ccc2ccccc2c1Br (stereo not given) the results were Sfp inh inconclusive, FBPA coupling cs -2 and Giardia killer 10.
`NS(=O)(=O)c1ccc(NC(=S)N2CCN(c3ccccc3)CC2)cc1` gave Sfp inh -13%, FBPA coupling cs 2, ELG1 DNA repair 4% and Giardia killer 24.
Screening O=C(/C=C/c1ccco1)Nc1ccc2c(c1)OCO2 returned Sfp inh 40µM*, FBPA coupling cs -7, ELG1 DNA repair inconclusive and Giardia killer -12.
For O=C(CNCCC1=CCCCC1)Nc1ccccc1N1CCCCC1 the results were Sfp inh inconclusive, FBPA coupling cs -42*, ELG1 DNA repair 5% and Giardia killer -5.
For C=CCn1c(COc2cccc(C)c2C)nnc1SCC(=O)N1CCN(c2ccccc2)CC1 the results were Sfp inh -2%, FBPA coupling cs 7, ELG1 DNA repair 21µM* and Giardia killer -5.
For COc1ccc(N2CCN(CC(O)c3c[nH]c4ccc(OC)cc34)CC2C)cc1 (stereo not given) the results were Sfp inh -10%, FBPA coupling cs -2, ELG1 DNA repair 23µM* and Giardia killer 19.
Screening CC(=O)Nc1sc(N/N=C\c2ccccc2)nc1-c1cccs1 returned Sfp inh 50µM*, FBPA coupling cs 3, ELG1 DNA repair inconclusive and Giardia killer 0.
Screening CC(C)CN1C(=O)/C(=C(/C#N)C(=O)NC2CCCCC2)c2ccccc21 returned Sfp inh 7.1µM*, FBPA coupling cs -6, ELG1 DNA repair -19% and Giardia killer 8.
CC(=C\c1ccco1)/C=C1/SC(=S)N(CC(=O)O)C1=O was read as Sfp inh 28µM*, FBPA coupling cs 3, ELG1 DNA repair inconclusive and Giardia killer 5.
CCn1c(/C=C/N(C(C)=O)c2ccccc2)[n+](CC)c2ccc(Cl)cc21 was read as Sfp inh 22%, FBPA coupling cs 5, ELG1 DNA repair 0% and Giardia killer -26.
`COc1ccccc1CNc1ncnc2ccc(-c3ccoc3)cc12` gave Sfp inh -1% and FBPA coupling cs 2.
`CCCCSc1nc(N)nc2c1ncn2C1OC(CO)C(O)C1O` (stereo not given) gave Giardia killer 4.
`COc1ccc(-c2cnnc(N/N=C/c3ccc(O)c(OC)c3)n2)cc1` gave Sfp inh -14%, FBPA coupling cs 4, ELG1 DNA repair 21µM* and Giardia killer 5.
`S=C(c1ccc(-c2ccc(Cl)cc2Cl)o1)N1CCCCC1` gave Sfp inh 56µM*, FBPA coupling cs -2, ELG1 DNA repair inconclusive and Giardia killer 1.
Cn1cccc1C(=O)N1CCC2(CCCN(c3cccc(-c4ccccc4)c3)C2)CC1 was read as Sfp inh -15% and FBPA coupling cs 0.
Screening CCc1cc2c(=O)n(Cc3ccco3)c(SCC(=O)NCC3CCCO3)nc2s1 (stereo not given) returned Sfp inh -9%, FBPA coupling cs 0, ELG1 DNA repair inconclusive and Giardia killer 5.
